a7 integrin act – qHTS for Activators of Integrin-Mediated Alleviation for Muscular Dystrophy; actives 0.064% (n = 350,000); Potency, µM (doses to about 38.3 µM), hits mostly activators; alpha7betagal myoblasts, beta-gal FDG fluorescence, 48 h; active = well fitted activation curve with a large enough effect; inconclusive = small, poorly fitted or top-dose-only effect; inactive = no such curve, though single readings can be large or run the other way; note: nearly all actives have a fitted effect of over 60% in size
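Alpha7betagal+/- myoblasts (passage 13) were plated 16-24 hr, then exposed to compounds (1:260 dilution of DMSO stock) for 48 hours at 37C. After MPER lysis, β-galactosidase reporter activity was read as FDG fluorescence (ex 480/em 540) after 30 minutes.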
D3 antag – qHTS of D3 Dopamine Receptor Antagonist: qHTS; actives 2.5% (n = 360,000); D(3) dopamine receptor (Homo sapiens), P35462; AID 652054, 2013; D3R cells, DiscoveRx beta-arrestin luminescence, antagonist mode; active compounds read low; max response, negative = inhibition, %; in the data active = max response below about -50%; inconclusive = no clear call, values can overlap the other calls
Target sequence (P35462 whole entry, looked up): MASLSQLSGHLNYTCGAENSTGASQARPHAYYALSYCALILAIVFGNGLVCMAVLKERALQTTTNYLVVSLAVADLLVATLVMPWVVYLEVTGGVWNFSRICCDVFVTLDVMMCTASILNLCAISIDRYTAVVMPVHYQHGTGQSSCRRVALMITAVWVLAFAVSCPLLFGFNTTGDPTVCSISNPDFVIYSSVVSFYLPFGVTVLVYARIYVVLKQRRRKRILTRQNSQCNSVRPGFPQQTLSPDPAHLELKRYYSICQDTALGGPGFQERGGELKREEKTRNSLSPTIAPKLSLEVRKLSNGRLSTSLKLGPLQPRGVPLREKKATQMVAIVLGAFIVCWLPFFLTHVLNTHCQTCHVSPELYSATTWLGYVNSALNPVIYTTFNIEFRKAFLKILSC
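Cells plated overnight at 1500 cells/well, then exposed to library compounds with dopamine controls for 90 minutes at 37 degrees C. DiscoveRx reagent added for 30–60 minutes at room temperature; luminescence read, quantitative HTS format.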
D3 ag – qHTS of D3 Dopamine Receptor Agonist: qHTS. D(3) dopamine receptor (Homo sapiens), P35462. D3R DiscoveRx beta-arrestin cells, luminescence, 90 min. max activation, %. actives 0.58% (n = 410,000). AID 652048, 2013; in the data active = max activation above about 30%
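Agonist mode: compounds and dopamine controls were applied to plated cells for 90 min at 37 degrees C after an overnight attachment at 1500 cells/well. Luminescent read-out followed 30 - 60 minutes at room temperature with DiscoveRx detection reagent.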
Hits are given with their value; 0 = inactive; ? = inconclusive; - = no result shown. Rows were chosen to be rich in hits. Some 2.9% of all compounds tested hit in one or more screens of this group.

SMILES	a7 integrin act	D3 antag	D3 ag
Cn1cnnc1SCC(=O)NCCC1=CCCCC1	0	0	0
COC(=O)c1sccc1NC(=O)Nc1ccc(C)cc1	0	0	55
c1cncc(-c2nnc(-c3ccco3)o2)c1	0	-107.8	0
CCN(CC)CCNc1oc(-c2ccccc2)nc1S(=O)(=O)c1ccccc1	?	-76	0
COc1cc(OC)c(-c2c3cc(O)c(=O)cc-3oc3cc(O)c(O)cc23)cc1OC	0	-77	0
O=S(=O)(c1ccccc1)N(CC(O)CN1CCCC1)c1ccccc1 (stereo unspecified)	0	0	0
CCOC(=O)C1CCC(=O)N1Cc1c[nH]c2ccccc12 (stereo unspecified)	-	0	0
COc1cc(C2NC(=O)C(C#N)=C(S)N2c2ccc(C)cc2)ccc1OC(C)C (stereo unspecified)	0	-68	0
COc1ccc(C(CNC(=O)c2ccc(OC)c(S(=O)(=O)N3CCCC3)c2)N2CCCC2)cc1 (stereo unspecified)	0	-82.6	0
COc1cccc(/C(O)=C2\C(=O)C(=O)N(c3ccccn3)C2c2ccccc2OC)c1 (stereo unspecified)	0	-50.5	0
COc1ccnc(Oc2ccccc2)c1C(=O)N/C=N/OCc1ccc(F)cc1Cl	0	0	46
COc1ccc(S(=O)(=O)NCc2ccco2)cc1C(=O)N1CCOCC1	0	0	0
CCNC(=O)C1=C(O)c2sccc2N(C)S1(=O)=O	0	0	0
CCC1=C2CC[C@H]3C(=O)N(CC)C(=O)[C@H]3[C@H]2[C@@]2(Cc3ccccc3)C(=NCc3ccccc3)OC(=O)N2C1=O	0	?	0
CC(C)n1nc(C(=O)Oc2ccc(Cl)cc2)c2ccccc2c1=O	0	0	0
CN(C)CCN1CCN(C(c2ccnc3ccccc23)c2nnnn2-c2ccc3c(c2)OCCO3)CC1 (stereo unspecified)	-	0	0
OC(CC#CCN1CCCC1)(c1ccccc1)c1ccccc1	0	0	0
CN1CCN(Cc2nc3c(c(=O)n(C)c(=O)n3C)n2CCCc2ccccc2)CC1	0	-52	0
CN(Cc1ccccc1)C(=O)COC(=O)c1ccc2c(c1)OCO2	0	0	0
O=C(N/N=C/c1c(F)c(F)c(F)c(F)c1F)c1cc(-c2ccccc2)nc2ccccc12	0	0	0
O=S(=O)(NCc1ccccc1Cl)c1ccc(N2CCCCS2(=O)=O)cc1	-	-	0
CCOc1ccc(C(=O)c2c(N)c(-c3nc(-c4ccc(OCC)cc4)cs3)c3ccccn23)cc1	-	-	0
CN(C)C(CNc1ccc(S(C)(=O)=O)cc1[N+](=O)[O-])c1ccccc1 (stereo unspecified)	0	-64	0
O=[N+]([O-])c1ccc(SNc2ccccc2)c([N+](=O)[O-])c1	0	0	0
OCCC1CN(Cc2ccc(C(F)(F)F)cc2)CCN1Cc1ccccc1 (stereo unspecified)	0	0	0
SMILES	a7 integrin act	D3 antag	D3 ag
O=C(COC(=O)/C=C/c1ccc(C(F)(F)F)cc1)NC1CCS(=O)(=O)C1 (stereo unspecified)	0	0	0
CCN1C(=O)[C@H]2[C@@H](c3ccc(-c4ccc(C(C)=O)cc4)c(OC)c3)N[C@@](Cc3ccccc3)(C(=O)OC)[C@H]2C1=O	0	-59	0
CC(C)[C@@H](C(=O)NCC1CCC(C(=O)O)CC1)n1nnc2ccccc2c1=O (stereo partly specified)	0	-56.8	0
CC(=O)C(C)n1c(CN(C)Cc2ccccc2)nc2c1c(=O)n(C)c(=O)n2C (stereo unspecified)	0	0	0
CC(=O)c1cccc(CN2CCN(Cc3ccccc3)C(CCO)C2)c1 (stereo unspecified)	0	0	0
COc1cccc2c1OCC(CN1CCN(Cc3ccccc3F)C(CCO)C1)=C2 (stereo unspecified)	0	0	0
Cc1cc(S(=O)(=O)N(C)CCc2ccccc2)ccc1-n1cnnn1	0	0	0
COc1ccc(C(=O)N[C@H](C(=O)NCCCn2nc(C)cc2C)C(C)C)cc1	0	0	0
CC(=O)c1c(C)cc(C)c(CSc2nc(C)cc(=O)[nH]2)c1C	0	0	69.0
CCn1c(=O)n(CC)c2cc(S(N)(=O)=O)c(C)cc21	0	0	0
O=C1c2ccccc2C(=O)N1CC1c2ccccc2CCN1S(=O)(=O)c1cnc[nH]1 (stereo unspecified)	0	0	0
COc1ccc(-c2cccc(NS(=O)(=O)c3ccc(C)s3)c2)nn1	-	-	0
CSc1c(-c2ccccn2)c(N)nn1C(=O)C1CCC1	0	0	0
C=CCN1CC(=O)N2Cc3[nH]c4ccccc4c3C[C@H]2C1=O	0	0	0
CSc1ccc(CN2CCCCCC2)cc1	0	?	0
COc1ccc(C(=O)c2c(-c3ccc(OC)cc3)oc3ccc(-c4ccc(OC)nc4)cc23)cc1	0	0	0
O=C(Cc1c(F)cccc1Cl)Nc1ccncc1	0	0	0

Screens deposited in PubChem by National Center for Advancing Translational Sciences (NCATS).
